Results reported in PubChem BioAssay (Tox21).
Values without a mark were called inactive. Where a call stands in place of a potency, no number is given. The source made the active and inactive calls. Unless noted, calls follow the shape of the dose curve; as a rule, active = well fitted curve in the direction sought with a large enough effect in the repeat runs; inconclusive = weak or mixed curves; inactive = no such curve, though single readings can be large; an effect the other way counts as inactive or inconclusive.

Key:
[1] = qHTS assay to identify small molecule antagonists of the thyroid receptor (TR) signaling pathway - cell viability counter screen (AID 743064); also: nearly all actives have a fitted effect of over 50% in size; also: potency is read from the fitted curve at half-maximal effect
How it was run: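 Same-well viability check: GH3.TRE-Luc cells stimulated with 1 nM T3 alongside test compound for 23.5 h, followed by CellTiter-Fluor fluorescence.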

[2] = qHTS assay to identify small molecule antagonists of the thyroid receptor (TR) signaling pathway (AID 743065); also: nearly all actives have a fitted effect of over 55% in size; also: potency is read from the fitted curve at half-maximal effect
How it was run: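 Antagonism measured as loss of luciferase signal in GH3 cells stably carrying a TRE-luciferase reporter, co-treated with compound and T3 (1 nM final) for 23.5 h at 37 C. Viability was read in the same well by CellTiter-Fluor.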

[3] = system: thyroid hormone receptor (rat, GH3 cells); assay: qHTS assay to identify small molecule agonists of the thyroid receptor (TR) signaling pathway (AID 743066; calls by dose curve)
[4] = qHTS assay to identify small molecule antagonists of the estrogen receptor alpha (ER-alpha) signaling pathway - cell viability counter screen (AID 743074; calls by dose curve;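 also: HEK293 cells carrying ER-alpha-UAS-bla reporter stimulated with 17beta-estradiol; nearly all actives have a fitted effect of over 45% in size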; also: potency is read from the fitted curve at half-maximal effect)
[5] = qHTS assay to identify small molecule antagonists of the estrogen receptor alpha (ER-alpha) signaling pathway using the BG1 cell line - cell viability counter screen (AID 743081);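 also: compound given together with 17beta-estradiol as the ER stimulus; nearly all actives have a fitted effect of over 45% in size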; also: potency is read from the fitted curve at half-maximal effect
[6] = qHTS assay to identify small molecule that activate the aryl hydrocarbon receptor (AhR) signaling pathway - cell viability counter screen (AID 743086); also: nearly all actives have a fitted effect of over 45% in size; also: potency is read from the fitted curve at half-maximal effect
How it was run: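 Cytotoxicity counter screen: CellTiter-Fluor signal (30 min, 37 C) in 4000 HepG2 cells/well carrying the DRE-luciferase reporter, following 24 h compound exposure at 37 C.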

[7] = qHTS assay to identify small molecule phospholipidosis (PLD) inducers (AID 1259344; active = well fitted curve in the direction sought with a large enough effect; inconclusive = small, poorly fitted or top-dose-only effect, or another doubt; inactive = no such curve, though single readings can be large; an effect the other way counts as inactive or inconclusive)
How it was run: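 Phospholipid accumulation was scored by imaging: fixed, Hoechst-counterstained HepG2 cells stained with LipidTOX Red after 24 h compound exposure at 37 C. Read-outs were pit count and pit intensity per well or per cell, with amiodarone and DMSO controls.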

[8] = target: Nuclear receptor subfamily 1 group I member 2 (Rattus norvegicus) (UniProt Q9R1A7); assay: Rat pregnane X receptor (rPXR) activation by small molecules, qHTS assay (AID 1346983); conditions: rPXR luciferase reporter cells, One-Glo luminescence, 24 h; max activation: stronger effect = higher value; also: nearly all actives have a fitted effect of over 20% in size
Sequence of Nuclear receptor subfamily 1 group I member 2 (Rattus norvegicus) (Q9R1A7 whole entry, looked up): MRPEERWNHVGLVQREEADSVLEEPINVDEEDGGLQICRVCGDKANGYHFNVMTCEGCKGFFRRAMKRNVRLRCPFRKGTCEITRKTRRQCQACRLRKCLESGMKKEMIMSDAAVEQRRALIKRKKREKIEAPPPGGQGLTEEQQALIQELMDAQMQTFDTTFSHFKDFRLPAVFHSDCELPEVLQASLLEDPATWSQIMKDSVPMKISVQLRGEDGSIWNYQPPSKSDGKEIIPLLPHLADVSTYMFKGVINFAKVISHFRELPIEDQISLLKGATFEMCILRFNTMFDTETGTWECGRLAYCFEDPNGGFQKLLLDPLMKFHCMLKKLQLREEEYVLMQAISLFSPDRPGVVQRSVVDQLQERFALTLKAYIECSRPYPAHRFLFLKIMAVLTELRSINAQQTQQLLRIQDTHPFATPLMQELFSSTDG
How it was run: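 Luminescent readout (One-Glo luciferase, 30 min room temperature) followed 24 hr compound treatment at 37 C of rPXR cells plated 2,000 per well and preincubated 5hr; qHTS format with compounds delivered in DMSO.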

[9] = target: Nuclear receptor subfamily 1 group I member 2 (Homo sapiens) (UniProt O75469); assay: CYP3A4 induction through human pregnane X receptor (PXR) by small molecules, qHTS assay (AID 1346984); also: nearly all actives have a fitted effect of over 40% in size; also: potency is read from the fitted curve at half-maximal effect
How it was run: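 Human PXR activation is tracked via CYP3A4 promoter-luciferase in DPX-2 (HepG2) cells. Compounds treat cells for 24hr at 37C, and luminescence is read after One-Glo.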

[10] = target: Nuclear receptor subfamily 1 group I member 2 (Homo sapiens) (UniProt O75469); assay: Human pregnane X receptor (PXR) activation by small molecules, qHTS assay (AID 1346985); also: nearly all actives have a fitted effect of over 40% in size; also: potency is read from the fitted curve at half-maximal effect
How it was run: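 DPX-2 cells (HepG2 co-transfected with a PXR response element and a CYP3A4-promoter luciferase construct) were seeded at 2,000 per well, rested 5 hr at 37C, then exposed to DMSO-dissolved compounds for 24 hr. Activation was read as luciferase luminescence.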

[11] = target: Estrogen receptor (Homo sapiens) (UniProt P03372); assay: qHTS assay to identify small molecule agonists of the estrogen receptor alpha (ER-alpha) signaling pathway (AID 743075; calls by dose curve;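 also: HEK293 GripTite cells with ER-alpha and UAS-driven beta-lactamase reporter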; also: potency is read from the fitted curve at half-maximal effect)
Sequence of Estrogen receptor (Homo sapiens) (P03372 whole entry, looked up): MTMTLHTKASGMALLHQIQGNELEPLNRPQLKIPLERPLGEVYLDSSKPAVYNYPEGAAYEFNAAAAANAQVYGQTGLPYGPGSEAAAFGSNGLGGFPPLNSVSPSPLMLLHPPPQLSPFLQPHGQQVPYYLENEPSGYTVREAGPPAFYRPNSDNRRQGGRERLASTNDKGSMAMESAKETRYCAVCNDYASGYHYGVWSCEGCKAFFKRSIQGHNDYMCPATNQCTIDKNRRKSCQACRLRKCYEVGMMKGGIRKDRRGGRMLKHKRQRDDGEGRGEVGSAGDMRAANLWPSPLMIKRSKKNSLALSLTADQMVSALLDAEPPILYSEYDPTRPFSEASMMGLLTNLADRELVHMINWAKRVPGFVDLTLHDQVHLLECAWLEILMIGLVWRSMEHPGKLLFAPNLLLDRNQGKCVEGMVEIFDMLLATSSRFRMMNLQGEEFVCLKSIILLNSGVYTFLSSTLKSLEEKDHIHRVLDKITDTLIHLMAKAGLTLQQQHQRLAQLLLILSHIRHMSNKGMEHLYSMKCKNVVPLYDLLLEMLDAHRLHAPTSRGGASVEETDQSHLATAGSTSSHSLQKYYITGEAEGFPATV

[12] = target: Estrogen receptor (Homo sapiens) (UniProt P03372); assay: qHTS assay to identify small molecule agonists of the estrogen receptor alpha (ER-alpha) signaling pathway using the BG1 cell line (AID 743079); conditions: BG1Luc4E2 cells, ERE-luciferase agonist, 22 h; activation: at 70.3 µM (top of the series); also: nearly all actives have a fitted effect of over 20% in size; also: potency is read from the fitted curve at half-maximal effect
[13] = qHTS assay to identify small molecule antagonists of the estrogen receptor alpha (ER-alpha) signaling pathway using the BG1 cell line (AID 743080; calls by dose curve;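 also: BG1 cells stimulated with 17beta-estradiol alongside compound; nearly all actives have a fitted effect of over 25% in size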)
How it was run: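 Endogenous full-length ER-alpha in BG1-Luc-4E2 cells drives a stably integrated 4×ERE luciferase gene; compounds were tested against 17beta-estradiol over 21.5 h, with luminescence and multiplexed viability fluorescence recorded.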

Aromatase (Homo sapiens) = Aromatase (Homo sapiens) (UniProt P11511); assay: qHTS assay to identify aromatase inhibitors (AID 743083); also: nearly all actives have a fitted effect of over 55% in size; also: potency is read from the fitted curve at half-maximal effect
Sequence of Aromatase (Homo sapiens) (P11511 whole entry, looked up): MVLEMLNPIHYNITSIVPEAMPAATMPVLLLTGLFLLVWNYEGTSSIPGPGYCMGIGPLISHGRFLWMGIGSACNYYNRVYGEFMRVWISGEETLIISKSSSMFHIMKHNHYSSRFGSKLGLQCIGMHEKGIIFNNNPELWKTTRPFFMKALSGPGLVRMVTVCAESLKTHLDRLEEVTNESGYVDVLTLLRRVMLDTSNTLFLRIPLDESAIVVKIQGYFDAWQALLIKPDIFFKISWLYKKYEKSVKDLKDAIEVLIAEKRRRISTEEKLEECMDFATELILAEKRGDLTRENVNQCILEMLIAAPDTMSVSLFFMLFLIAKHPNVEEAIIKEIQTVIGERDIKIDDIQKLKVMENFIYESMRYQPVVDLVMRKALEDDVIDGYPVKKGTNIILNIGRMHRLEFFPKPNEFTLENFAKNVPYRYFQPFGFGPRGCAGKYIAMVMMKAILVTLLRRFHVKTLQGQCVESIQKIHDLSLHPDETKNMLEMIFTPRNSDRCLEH

[14] = qHTS assay to identify aromatase inhibitors - cell viability counter screen (AID 743084);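 also: cells stimulated with testosterone during compound exposure; nearly all actives have a fitted effect of over 55% in size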; also: potency is read from the fitted curve at half-maximal effect
[15] = target: Aryl hydrocarbon receptor (Homo sapiens) (UniProt P35869); assay: qHTS assay to identify small molecule that activate the aryl hydrocarbon receptor (AhR) signaling pathway (AID 743085);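 also: HG2L7.5c1 human HepG2 liver cells with stably integrated DRE-driven firefly reporter; nearly all actives have a fitted effect of over 15% in size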
Sequence of Aryl hydrocarbon receptor (Homo sapiens) (P35869 whole entry, looked up): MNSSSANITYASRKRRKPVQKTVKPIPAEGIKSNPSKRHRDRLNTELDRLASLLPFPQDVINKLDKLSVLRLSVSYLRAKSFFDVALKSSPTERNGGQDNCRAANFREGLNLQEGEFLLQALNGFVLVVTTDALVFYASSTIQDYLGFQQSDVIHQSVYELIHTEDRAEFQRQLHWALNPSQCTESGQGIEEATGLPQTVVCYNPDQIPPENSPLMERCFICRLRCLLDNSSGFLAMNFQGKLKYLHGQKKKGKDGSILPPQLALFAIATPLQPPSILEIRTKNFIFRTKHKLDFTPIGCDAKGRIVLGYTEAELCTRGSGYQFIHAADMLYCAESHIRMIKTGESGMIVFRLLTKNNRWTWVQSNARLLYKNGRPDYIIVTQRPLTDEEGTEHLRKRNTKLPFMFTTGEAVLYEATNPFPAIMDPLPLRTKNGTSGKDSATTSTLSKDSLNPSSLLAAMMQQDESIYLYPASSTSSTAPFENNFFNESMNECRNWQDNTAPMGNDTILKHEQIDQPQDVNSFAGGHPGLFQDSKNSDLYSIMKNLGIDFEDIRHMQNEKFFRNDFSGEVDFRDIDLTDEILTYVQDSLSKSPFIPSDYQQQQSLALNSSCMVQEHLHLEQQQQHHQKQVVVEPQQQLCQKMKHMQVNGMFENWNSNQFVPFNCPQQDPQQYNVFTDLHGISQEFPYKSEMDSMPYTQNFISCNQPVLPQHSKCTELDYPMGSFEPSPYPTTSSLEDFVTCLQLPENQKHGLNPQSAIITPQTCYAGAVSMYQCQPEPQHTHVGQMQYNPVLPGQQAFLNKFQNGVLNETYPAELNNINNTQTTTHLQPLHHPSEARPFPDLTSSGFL
How it was run: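 Reporter assay in engineered HepG2 line HG2L7.5c1, whose plasmid carries twenty dioxin responsive elements upstream of firefly luciferase. Treatment lasted 24 h at 37C; ONE-Glo luminescence gauged induction.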

[16] = target: Peroxisome proliferator-activated receptor gamma (Homo sapiens) (UniProt P37231); assay: qHTS assay to identify small molecule agonists of the peroxisome proliferator-activated receptor gamma (PPARg) signaling pathway (AID 743094; active = well fitted activation curve with a large enough effect in the signal ratio in the repeat runs, not every such curve was filed as active; inconclusive = weak or mixed curves, or effect the other way; inactive = no such curve, though single readings can be large or run the other way; the % refers to the signal ratio)
Sequence of Peroxisome proliferator-activated receptor gamma (Homo sapiens) (P37231 whole entry, looked up): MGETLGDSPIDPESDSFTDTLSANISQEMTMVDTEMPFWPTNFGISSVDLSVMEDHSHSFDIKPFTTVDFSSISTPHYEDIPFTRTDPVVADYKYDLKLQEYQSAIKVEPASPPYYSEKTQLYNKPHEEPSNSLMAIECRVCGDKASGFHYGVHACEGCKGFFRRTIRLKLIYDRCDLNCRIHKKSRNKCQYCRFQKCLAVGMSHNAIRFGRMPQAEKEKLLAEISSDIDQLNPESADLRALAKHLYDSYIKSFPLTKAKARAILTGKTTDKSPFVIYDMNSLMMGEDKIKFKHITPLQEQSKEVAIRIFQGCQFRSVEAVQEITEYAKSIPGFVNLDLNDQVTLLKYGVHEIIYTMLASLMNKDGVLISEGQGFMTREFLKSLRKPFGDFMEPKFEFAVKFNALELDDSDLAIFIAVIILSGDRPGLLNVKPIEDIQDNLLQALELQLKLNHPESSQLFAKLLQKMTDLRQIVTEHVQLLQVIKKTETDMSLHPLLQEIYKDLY
How it was run: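 Cell-based bla reporter, HEK293H background, PPARg-driven UAS. Pre-incubation 5 h, 37C, 5% CO2. Compound 17 h, 37C. Substrate 1 h RT; fluorescence.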

[17] = target: Estrogen receptor (Homo sapiens) (UniProt P03372); assay: qHTS assay to identify small molecule antagonists of the estrogen receptor alpha (ER-alpha) signaling pathway (AID 743069; active = well fitted curve in the direction sought with a large enough effect in the signal ratio in the repeat runs, not every such curve was filed as active; inconclusive = weak or mixed curves, or effect the other way; inactive = no such curve, though single readings can be large or run the other way; the % refers to the signal ratio; also: potency is read from the fitted curve at half-maximal effect)
How it was run: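 Antagonist mode: compounds in DMSO were co-added with 17beta-estradiol to ER-alpha-bla HEK293 cells (2% charcoal-stripped serum) and left 18 h at 37C. Reporter inhibition was measured as FRET fluorescence after 2 h LiveBLAzer substrate at room temperature.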

Row | Compound | Potency [1] | Potency [2] | Potency [3] | Potency [4] | Potency [5] | Potency [6] | Potency [7] | max activation [8] [%] | Potency [9] | Potency [10] | Potency [11] | Potency [12] | Potency [13] | Potency (Aromatase (Homo sapiens)) | Potency [14] | Potency [15] | Potency [16] | Potency [17]
1 | NC(=O)OC[C@@H]1[C@H](NC(=O)/C(=N\OCC(=O)O)c2csc(N)n2)C(=O)N1S(=O)(=O)O | inactive | inactive | inactive | inactive | inactive | inactive | inactive | -2.39 | inactive | inactive | – | – | – | – | – | – | – | –
2 | O=[N+]([O-])c1c(Cl)cccc1-c1c[nH]cc1Cl | 29.8 µM (active) | 26.6 µM (active) | – | – | – | – | inactive | 9.62 | 11.2 µM (active) | 14.1 µM (active) | 4.77 µM [inconclusive] (active) | – | – | – | – | – | – | –
3 | CC(/C=C/C=C(\C)C(=O)O[C@@H]1O[C@H](CO[C@@H]2O[C@H](CO)[C@@H](O)[C@H](O)[C@H]2O)[C@@H](O)[C@H](O)[C@H]1O)=C\C=C\C=C(C)\C=C\C=C(/C)C(=O)O[C@@H]1O[C@H](CO[C@@H]2O[C@H](CO)[C@@H](O)[C@H](O)[C@H]2O)[C@@H](O)[C@H](O)[C@H]1O | inactive | inactive | inactive | inactive | inactive | inactive | inactive | -0.182 | inactive | inactive | – | – | – | – | – | – | – | –
4 | CC(C)[C@@H](C)/C=C/[C@@H](C)[C@H]1CC[C@H]2/C(=C/C=C3\C[C@@H](O)CC[C@@H]3C)CCC[C@]12C | inactive | – | inactive | inactive | inactive | inactive | inactive | -0.157 | inactive | inactive | inactive | inactive | inactive | inactive | inactive | inactive | – | –
5 | CN=C1C=CC(=C(c2ccc(N(C)C)cc2)c2ccc(N(C)C)cc2)C=C1 | 3.35 µM (active) | 2.37 µM (active) | – | 9.52 µM (active) | 11.9 µM (active) | 6.68 µM (active) | inactive | -26 | inactive | inactive | – | – | – | 1.33 µM (active) | 6.68 µM (active) | – | – | –
6 | CCCCCCCCCCCCCCCCCCCCCCO | inactive | inactive | inactive | inactive | inactive | inactive | inactive | -1.89 | inactive | inactive | – | – | – | inactive | inactive | inactive | inactive | –
7 | O=C1NC(=O)[C@H]2[C@@H]1[C@@H]1C=C[C@H]2C1 | inactive | inactive | inactive | inactive | inactive | inactive | inactive | -2.18 | inactive | inactive | – | – | – | inactive | inactive | inactive | inactive | –
8 | C[C@H]1[C@@H](OC(=O)CCC(=O)O)O[C@@H]2OC3(C)CC[C@H]4[C@H](C)CC[C@@H]1[C@@]24OO3 | 2.98 µM (active) | 1.06 µM (active) | – | inactive | – | – | inactive | -13.4 | inactive | inactive | inactive | inactive | inactive | – | – | inactive | – | 7.56 µM [inconclusive] (active)
9 | Cc1c(Cl)cccc1Nc1ncccc1C(=O)O | – | 23.7 µM (active) | inactive | inactive | inactive | inactive | inactive | 0.0958 | inactive | inactive | inactive | – | – | inactive | inactive | – | inactive | –
10 | NC(=O)OCC(O)COc1ccc(Cl)cc1 (stereo unspecified) | – | inactive | inactive | inactive | inactive | inactive | inactive | 0.928 | inactive | inactive | inactive | inactive | inactive | inactive | inactive | inactive | – | inactive
11 | C=CCOc1ccc(CC(=O)O)cc1Cl | – | inactive | inactive | inactive | inactive | inactive | inactive | -5.29 | inactive | inactive | 3.79 µM [inconclusive] (active) | 0.266 µM (active) | inactive | inactive | inactive | – | – | –
